This excerpt belongs to a sample that is enriched for hits.
CBFb RUNX1 block – CBF-beta/RUNX1 interaction disruption. Potency, µM (highest dose often 59.8 µM), inactives show top-dose activity, negative = inhibition, hits mostly inhibitors. Q01196+Q13951. 230,000 tested, under 10 active. AlphaScreen CBFb-His/RUNX1-biotin binding, biochemical; active = well fitted curve in the direction sought with a large enough effect; inconclusive = small, poorly fitted or top-dose-only effect, or another doubt; inactive = no such curve, though single readings can be large; an effect the other way counts as inactive or inconclusive; note: % of control where 0% means no effect
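Proteins preincubated together for 20 min at RT before compound addition; 15 min later, nickel and streptavidin beads were added and left 90 min prior to AlphaScreen measurement.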
MBNL1-CUG inh – blocks human MBNL1 binding to CUG repeat RNA; Q9NR56; TR-FRET MBNL1-His/biotin-(CUG)12 binding, 665/545 ratio; Potency, µM (titrated, usually from 57.5 µM), for inactives: at the top dose activity change, negative = inhibition, most hits filed as inhibitors; 280,000 tested, 0.036% active; AID 2675; active = well fitted inhibition curve with a large enough effect in the signal ratio, with a control signal flat, not every such curve was filed as active; inconclusive = small, poorly fitted or top-dose-only effect, or effect the other way, or a change in a side signal; inactive = no such curve, though single readings can be large or run the other way; the % refers to the signal ratio; note: potency is the fitted concentration of half-maximal effect; % is set by controls: 0 for no effect and ±100 for the full control effect
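His-tagged MBNL1 binding to biotinylated (CUG)12 RNA was measured by TR-FRET using terbium anti-His antibody (0.055 ng/ul final) and streptavidin-XL665 (5 nM final). Compounds were titrated 92 nM to 58 uM; 60 min at room temperature.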
Rango release inh – prevents RanGTP from dissociating the Rango-importin beta complex. Potency, µM (titrated, usually from 46.1 µM), for inactives: at the highest dose activity change, negative = inhibition. AID 540253. 340,000 tested, 0.071% active. O95149+P62826. Biochemical FRET Rango-importin beta, RanGTP-induced dissociation; note: potency is the fitted concentration of half-maximal effect; % of control where 0% means no effect; nearly all actives have a fitted effect of over 45% in size
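Rango (0.1 uM)–importin beta (0.25 uM) complex; RanGTP-RCC1 trigger; 45 min RT; CFP/YFP FRET read.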
Rango-impB inh – prevents formation of the Rango-importin beta complex; Q14974; Rango CFP/YFP FRET sensor + importin beta, 45 min; Potency, µM (highest dose often 92.2 µM), without a hit: at the top dose inhibition of complex formation; 340,000 tested, 0.031% active; AID 540263;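 note: potency is the fitted concentration of half-maximal effect; 0% = DMSO wells and 100% = buffer wells lacking importin beta; nearly all actives have a fitted effect of over 15% in size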
Target sequence (Q14974 whole entry, looked up): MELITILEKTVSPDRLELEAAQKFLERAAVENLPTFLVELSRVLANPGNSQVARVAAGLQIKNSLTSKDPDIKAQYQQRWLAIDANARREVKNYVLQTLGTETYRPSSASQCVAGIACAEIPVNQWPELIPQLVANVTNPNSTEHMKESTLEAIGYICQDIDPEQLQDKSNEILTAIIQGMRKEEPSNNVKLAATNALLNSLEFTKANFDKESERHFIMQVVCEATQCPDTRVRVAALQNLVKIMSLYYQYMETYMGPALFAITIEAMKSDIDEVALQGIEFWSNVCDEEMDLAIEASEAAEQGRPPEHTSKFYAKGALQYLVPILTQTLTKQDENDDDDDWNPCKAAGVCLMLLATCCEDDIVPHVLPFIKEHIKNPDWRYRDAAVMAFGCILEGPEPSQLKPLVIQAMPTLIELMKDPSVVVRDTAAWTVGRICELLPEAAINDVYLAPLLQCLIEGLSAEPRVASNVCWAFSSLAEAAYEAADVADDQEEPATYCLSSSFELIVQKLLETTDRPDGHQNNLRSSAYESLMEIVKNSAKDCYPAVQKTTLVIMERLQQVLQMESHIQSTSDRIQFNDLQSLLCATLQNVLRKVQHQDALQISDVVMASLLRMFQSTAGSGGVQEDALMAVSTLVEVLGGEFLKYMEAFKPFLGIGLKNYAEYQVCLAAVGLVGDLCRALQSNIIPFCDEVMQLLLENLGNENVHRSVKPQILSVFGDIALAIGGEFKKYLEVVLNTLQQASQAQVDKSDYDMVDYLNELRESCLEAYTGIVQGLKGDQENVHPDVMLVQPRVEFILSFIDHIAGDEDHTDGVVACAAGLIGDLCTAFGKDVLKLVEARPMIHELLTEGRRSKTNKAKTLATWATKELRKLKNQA
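FRET biosensor (snurportin 1 IBB flanked by EYFP and cerulean), 50 nM, with compound 5 min, then 0.125 microM importin beta in PBS, 1 mM DTT, 0.02% Tween-20, 0.1% BSA. CFP/YFP ratio read after 45 min at room temperature; pre-read flags interference.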
ClpP mod – qHTS Assay for Activators of ClpP. AID 651965, 2013. Potency, µM (doses to about 57.5 µM), inactives show top-dose activity change, negative = active. purified B. subtilis ClpP, FRET peptide cleavage, 20 min. ATP-dependent Clp protease proteolytic subunit (Bacillus subtilis (strain 168)), P80244. 340,000 tested, 1.9% active; active = well fitted falling curve with a large enough effect; inconclusive = small, poorly fitted or top-dose-only effect; inactive = no such curve, though single readings can be large or run the other way; note: potency is the fitted concentration of half-maximal effect; the source files actives as falling curves though it sought activators and does not explain the sign; nearly all actives have a fitted effect of over 65% in size
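FRET quenching reversal measured ClpP activation: 10 microg/mL B. subtilis ClpP at pH 8 with the FRET-FV decapeptide, read at 430 nm after 320 nm excitation. The 20-min minus 0-min signal was scaled between DMSO/no-enzyme wells and ADEP (5.8 microM final).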
ClpP validation – validation of B. subtilis ClpP protease hits (inhibitors); shares compounds with ClpP mod; 470 tested, 40% active; purified B. subtilis ClpP, FRET-FV substrate cleavage, 20 min; Potency, µM (top dose mostly 57.5 µM), for inactives: top-dose activity change, negative = inhibition, hits mostly inhibitors; active = well fitted curve in the direction sought with a large enough effect; inconclusive = small, poorly fitted or top-dose-only effect, or another doubt; inactive = no such curve, though single readings can be large; an effect the other way counts as inactive or inconclusive; note: potency is the fitted concentration of half-maximal effect; % is set by controls: 0 for no effect and ±100 for the full control effect; nearly all actives have a fitted effect of over 70% in size
Active calls of the source: *; ? = inconclusive; / = no result shown; ! = a repeat was not active; [ ] = dose if it differs, or a comment. Unless noted, calls come from the whole dose curve.

SMILES	CBFb RUNX1 block	MBNL1-CUG inh	Rango release inh	Rango-impB inh	ClpP mod	ClpP validation
COc1ccc2cc(C(=O)NCc3ccco3)c(=O)oc2c1	3%	?	?	?	10µM*	22µM*
Cc1ccccc1-c1nn2c(=O)cc(CN3CCN(C(=O)c4ccc(C(C)(C)C)cc4)CC3)nc2s1	/	/	/	/	-6%	/
COc1ccccc1NC(=O)CN1CCCCC1	5%	11%	2%	?	4µM*	0%
O=C(Nc1ccc(Cl)cc1)Nc1ccc(Cl)c(Cl)c1	/	/	-6%	3%	-1%	/
COC(=O)c1cc(C)nc2c1c(=O)nc(SCc1cccc(C)c1)n2C1CC1	/	/	/	/	0%	/
O=C(CNC(=O)c1ccc(Cl)cc1)OCc1cc(=O)n2ccsc2n1	/	/	/	/	-22%	/
CCOc1ccc(N2CC(C(=O)Nc3ccc(S(=O)(=O)N4CCCCC4)cc3)CC2=O)cc1 (stereo unspecified)	/	/	5%	0%	7.9µM*	-1%
CCSc1nc2c([nH]c3ccccc32)c(=O)n1-c1cccc(OC)c1	/	/	/	/	-16%	/
COc1c(C)cccc1C(=O)Nc1ccc(-c2nc3ccccc3s2)c(Cl)c1	/	/	/	/	7.9µM*	-1%
CCCCCNC(=O)C(c1ccc(-c2ccccc2)cc1)n1c(=O)c(-c2cc3ccccc3[nH]2)nc2ccccc21 (stereo unspecified)	/	/	/	/	48%	14%
CC#CCN1c2ccccc2[C@]23C[C@@H](C(=O)OC)N(S(=O)(=O)c4ccc(Br)cc4)C2=NC(C(=O)OC)=C(C(=O)OC)[C@H]13	-9%[13.1 µM]	/	/	/	/	/
Cc1cccc(N(CC(O)Cn2c3ccccc3c3ccccc32)S(=O)(=O)c2ccc(F)cc2)c1 (stereo unspecified)	/	/	/	/	32µM*	/
COc1ccc(-n2c(-c3cccc(OC)c3)nc(=S)c3c2CCCC3)cc1	2%	?	-9%	3%	53%	2%
Cc1ccc(NC(=S)NNC(=O)c2ccco2)cc1	7%	-8%	-11%	0%	0%	/
Cn1cc(CN2CCN(c3ncccn3)CC2)c(-c2cccc(Cl)c2)n1	0%	-10%	-8%	3%	221%	-1%
O=C(Nc1ccc(-c2nc3ncccc3o2)cc1)c1ccc(Br)o1	-11%	52%	-17%	0%	-19%	/
Cc1cc(NC(=O)c2cc(-c3ccc(C)s3)nc3ccccc23)no1	-2%	109%	9%	?	5%	/
c1ccc2c(N3CCOCC3)nc(N3CCOCC3)nc2c1	-8%	-1%	-24%	-6%	3.2µM*	24µM*
CC(C)CNC(=O)NC1C(NC(=O)NCC(C)C)N(C)C(=O)N1C (stereo unspecified)	-2%	-6%	-4%	2%	44%	0%
Cc1ccccc1N(CC(=O)Nc1ccc(S(=O)(=O)N2CCOCC2)cc1)S(C)(=O)=O	6%	-12%	5%	-4%	45%	1%
CCC(=O)Nc1nnc(-c2cccs2)s1	-2%	18%	-18%	0%	/	/
CCOc1ccc(N2CC(C(=O)Nc3ccc(S(=O)(=O)N4CCCC4)cc3)CC2=O)cc1 (stereo unspecified)	/	-1%	13%	-1%	/	/
Cc1c(C)c2ccc(OCC(=O)Nc3ccc(N4CCC(C)CC4)cc3)cc2oc1=O	/	7%	-1%	-2%	38%	-11%
O=C(Nc1ccc(F)cc1)N1CCN2C(=O)c3ccccc3C12c1ccccc1 (stereo unspecified)	-3%	4%	5%	1%	4µM*	1%
O=C(CNC1=NCCS1)c1c[nH]c2ccccc12	/	/	/	/	-19%	/
SMILES	CBFb RUNX1 block	MBNL1-CUG inh	Rango release inh	Rango-impB inh	ClpP mod	ClpP validation
CCCCNc1nc(C)nc2c1nc(-c1ccccc1)n2CC1CCN(C)CC1	5%	/	/	/	/	/
N#Cc1ccc(CSc2nnc(-c3ccc(Br)cc3)o2)cc1	/	/	/	/	1%	/
c1ccc2nc(-c3ccc(N4CCOCC4)cc3)ccc2c1	13%	3%	-23%	?	106%	7%
CC(C)CCNC(=O)COc1ccc2c(c1)C(=O)CC(C)(C)O2	2%	3%	-11%	-3%	28µM*	15µM*
CCN1C(=O)c2ccccc2S(=O)(=O)c2ccc(C(=O)NCc3ccc(C)cc3)cc21	/	/	/	/	-2%	/
CCOc1ccc2nc(N3CCCC(C(=O)NCc4ccc(OC)cc4)C3)sc2c1 (stereo unspecified)	/	/	/	/	2%	/
COc1ccccc1C1CC(c2ccco2)=NN1c1ccccc1 (stereo unspecified)	?	10%	16µM*	?	3.5µM*	27µM*
c1ccc(C2Nc3ccccc3-c3nc4ccccc4n32)nc1 (stereo unspecified)	12%	-2%	-10%	-1%	7.1µM*	19µM*
COc1cc2ccccc2cc1C(=O)NCC(c1cccs1)N(C)C (stereo unspecified)	-9%	2%	2%	-3%	3.2µM*	?
Cc1nnc2c3ccccc3nc(Nc3cccc(O)c3)n12	/	/	/	/	-2%	/
CCOc1ccc(-c2cn3c(n2)sc2cc(C(=O)NC4CCCc5ccccc54)ccc23)cc1 (stereo unspecified)	/	/	/	/	5µM*	?
COc1ccc(CCNc2nc3ccccc3c3nc(-c4cccc(C)c4)nn23)cc1OC	/	/	/	/	-11%	/
Cc1ccc(NS(=O)(=O)c2cccc(C(=O)N3CCCCC3)c2)cc1	/	/	0%	0%	77%	0%
COc1ccc(OC)c(CNc2ncnc3c2nc2n3CCCC2)c1	/	/	/	/	-7%	/
CCOc1ccc(C2C=C(c3ccc(C)cc3)Nc3nnnn32)cc1 (stereo unspecified)	2%	-6%	?	?	10µM*	-11%
Cc1cccc(C)c1NC(=O)C(c1cccc2ccccc12)n1c(=O)c(-c2cc3ccccc3[nH]2)nc2ccccc21 (stereo unspecified)	/	/	/	/	54%	8%
O=C(c1cc2c(=O)n3ccccc3nc2s1)N1CCOCC1	3%	16%	-8%	-1%	4.5µM*	24µM*
O=S(=O)(Nc1cccc(-c2cn3cccnc3n2)c1)c1ccc(F)cc1	-1%	/	16%	-4%	4µM*	24µM*
COc1ccc2c(c1)c1ncn(CCc3ccccc3)c(=O)c1n2C	10%	7%	2%	-1%	4.5µM*	12µM*
Cc1ccc(N2CCN(c3nc4ccccc4n4nnnc34)CC2)c(C)c1	/	/	/	/	-18%	/
COC(=O)c1ccncc1N	11%	3%	-5%	-2%	4%	/
COCCn1cc(C(=O)N2CCCC(C)C2)c2c3ccccc3n(C)c2c1=O (stereo unspecified)	0%	6%	-15%	0%	3.2µM*	15µM*
